The text below walks through data of PubChem BioAssay.

Assay [1] is described as follows: E. coli DRC41 culture turbidity changes, primary screen, E. coli filamentation inducer project, strain DRC41, OD650, 48 h (AID 1152).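 Also: E. coli MC1000 strain DRC41 lacking acrAB efflux pump and sulA.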 Particulars: E. coli DRC41 (acrAB sulA), higher = more signal, called active from +8 up or from −8 down.
Assay [2] in a line: small-molecule binders of probe aLefty1, primary screen, biochemical, small-molecule microarray, 635/667 nm fluorescence (AID 1153).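 Also: score merges spot fluorescence with signal-to-noise ratio from the scanned slide images.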 Particulars: higher = more signal.
Assay [3] can be described thus: PSAC antagonists in infected red cells, primary screen, cell-based, P. falciparum Indochina, OD700, 1 h (AID 1154). Particulars: P. falciparum Indochina infected RBC osmotic lysis, higher = more signal, called active from +8 up or from −8 down.
Assay [4] is described as follows: PSAC antagonists in infected red cells, primary screen, cell-based, P. falciparum Indochina, OD700, 2 h (AID 1155).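 Also: lysis reports solute entry through the parasite surface anion channel PSAC; channel blockers reduce lysis of infected cells.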 The note with it: P. falciparum Indochina infected erythrocytes, osmotic lysis OD700; higher = more signal, called active from +8 up or from −8 down.
A short description of assay [5]: osmotic lysis modulators in infected erythrocytes, primary screen, PSAC antagonist project, cell-based, P. falciparum Indochina, OD700, 3 h (AID 1156). Particulars: higher = more signal, called active from +8 up or from −8 down.
A short description of assay [6]: PSAC antagonists in infected red cells, primary screen, cell-based, P. falciparum Indochina, OD700, 18 h (AID 1157). Particulars: P. falciparum Indochina infected erythrocytes, osmotic lysis OD700, 18 h; higher = more signal, called active from +8 up or from −8 down.
Assay [7] can be described thus: modulators of S6 phosphorylation in cells, primary screen, cell-based, A549, cytoblot, luminescence, serum-stimulated (AID 1158).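 Also: serum-stimulated A549 lung adenocarcinoma cells; signal is phosphorylated S6 detected by cytoblot immunostaining with HRP secondary.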 Particulars: A549 phospho-S6 cytoblot, 5 h, higher = more signal.
Assay [8] addresses NADPH oxidase 2 (Homo sapiens) (UniProt P04839). The experiment in a line: NOX2-dependent H2O2 signal modulators, primary screen, NOX inhibitor project, cell-based, HEK293-NOX2, PMA-stimulated, Amplex Red fluorescence (AID 1159). Also: test concentration not given here. Particulars: 45 min, higher = more signal, called active from +8 up or from −8 down.
Assay [9] has as its target NADPH oxidase 4 (Homo sapiens) (UniProt Q9NPH5). The experiment in a line: NOX4-dependent H2O2 signal modulators, primary screen, NOX inhibitor project, cell-based, HEK293-NOX4, tetracycline-induced, Amplex Red fluorescence (AID 1160). The note with it: 45 min, higher = more signal, called active from +8 up or from −8 down.
The target of assay [10] is NADPH oxidase 5 (Homo sapiens) (UniProt Q96PH1). The experiment in a line: NOX5-dependent H2O2 signal modulators, primary screen, NOX inhibitor project, cell-based, HEK293-NOX5, Amplex Red fluorescence (AID 1161). The note with it: HEK293-NOX5, ionomycin, 45 min, higher = more signal.
Assay [11] can be described thus: A549 cell viability effects, profiling panel, calcein-AM fluorescence, 48 h, basal (AID 1162). Also: test concentration not given here. The note with it: higher = more signal.
Assay [12] in a line: adipocyte viability effects, profiling panel, cell-based, 3T3-L1 adipocytes, calcein-AM fluorescence, 48 h, basal (AID 1163). Also: test concentration not given here. The note with it: 3T3-L1 adipocytes viability, higher = more signal.
The nature of assay [13]: HepG2 cell viability effects, profiling panel, calcein-AM fluorescence, 48 h, basal (AID 1164). Also: test concentration not given here. The note with it: higher = more signal.
A short description of assay [14]: MM1S cell viability effects, profiling panel, calcein-AM fluorescence, 48 h, basal (AID 1165).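 Also: viability of MM1S multiple myeloma cells under basal unstimulated conditions; test concentration not given here.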 The note with it: higher = more signal.
Assay [15] is described as follows: basal RPMI8226 viability, no added stimulus, profiling panel, cell-based, calcein-AM fluorescence, 48 h, PK04 Diversity Set (AID 1166).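 Also: cells grown under basal conditions without added stimulus; test concentration not given here.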 The note with it: RPMI8226 myeloma viability, higher = more signal.
Assay [16] can be described thus: basal HepG2 mitochondrial membrane potential changes, profiling panel, cell-based, JC-1 fluorescence, 24 h, 100 nL compound (AID 1167). Also: test concentration not given here. Particulars: higher = more signal.
The nature of assay [17]: basal 3T3-L1 adipocyte mitochondrial potential changes, profiling panel, cell-based, JC-1 fluorescence, 3T3-L1 adipocytes, 24 h, 100 nL compound (AID 1168). Also: test concentration not given here. Particulars: JC-1 mitochondrial fluorescence, higher = more signal, called active from +8 up or from −8 down.
Assay [18] can be described thus: basal RPMI8226 mitochondrial membrane potential changes, profiling panel, cell-based, JC-1 fluorescence, 24 h, 100 nL compound (AID 1169). Also: test concentration not given here. Particulars: RPMI8226 myeloma, JC-1 mitochondrial potential fluorescence, higher = more signal.
Assay [19] in a line: basal MM1S mitochondrial membrane potential changes, profiling panel, cell-based, JC-1 fluorescence, 24 h, 100 nL compound (AID 1170). Also: test concentration not given here. The note with it: higher = more signal.
Assay [20] can be described thus: A549 lung cancer cell viability effects, profiling panel, resazurin fluorescence, 24 h, PK04 Diversity Set (AID 1171). Also: test concentration not given here. Particulars: higher = more signal, called active from +8 up or from −8 down.

Calls of active or inactive are those of the source.

Chain of NADPH oxidase 2 (Homo sapiens) (P04839 whole entry, looked up): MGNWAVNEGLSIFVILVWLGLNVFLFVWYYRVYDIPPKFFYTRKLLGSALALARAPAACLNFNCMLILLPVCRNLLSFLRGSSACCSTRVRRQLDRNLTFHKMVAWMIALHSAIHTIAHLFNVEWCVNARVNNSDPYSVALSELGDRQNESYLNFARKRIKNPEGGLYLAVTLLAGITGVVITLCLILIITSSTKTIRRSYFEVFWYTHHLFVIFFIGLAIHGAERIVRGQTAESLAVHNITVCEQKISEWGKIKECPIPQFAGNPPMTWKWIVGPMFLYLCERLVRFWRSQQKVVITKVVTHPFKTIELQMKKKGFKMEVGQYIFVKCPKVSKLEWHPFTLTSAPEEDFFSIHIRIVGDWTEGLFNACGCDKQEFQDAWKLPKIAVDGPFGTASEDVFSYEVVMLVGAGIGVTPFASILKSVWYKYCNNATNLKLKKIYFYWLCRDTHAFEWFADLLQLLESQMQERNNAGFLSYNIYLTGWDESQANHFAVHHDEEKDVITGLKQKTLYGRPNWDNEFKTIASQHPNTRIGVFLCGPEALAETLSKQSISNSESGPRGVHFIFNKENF
Chain of NADPH oxidase 5 (Homo sapiens) (Q96PH1 whole entry, looked up): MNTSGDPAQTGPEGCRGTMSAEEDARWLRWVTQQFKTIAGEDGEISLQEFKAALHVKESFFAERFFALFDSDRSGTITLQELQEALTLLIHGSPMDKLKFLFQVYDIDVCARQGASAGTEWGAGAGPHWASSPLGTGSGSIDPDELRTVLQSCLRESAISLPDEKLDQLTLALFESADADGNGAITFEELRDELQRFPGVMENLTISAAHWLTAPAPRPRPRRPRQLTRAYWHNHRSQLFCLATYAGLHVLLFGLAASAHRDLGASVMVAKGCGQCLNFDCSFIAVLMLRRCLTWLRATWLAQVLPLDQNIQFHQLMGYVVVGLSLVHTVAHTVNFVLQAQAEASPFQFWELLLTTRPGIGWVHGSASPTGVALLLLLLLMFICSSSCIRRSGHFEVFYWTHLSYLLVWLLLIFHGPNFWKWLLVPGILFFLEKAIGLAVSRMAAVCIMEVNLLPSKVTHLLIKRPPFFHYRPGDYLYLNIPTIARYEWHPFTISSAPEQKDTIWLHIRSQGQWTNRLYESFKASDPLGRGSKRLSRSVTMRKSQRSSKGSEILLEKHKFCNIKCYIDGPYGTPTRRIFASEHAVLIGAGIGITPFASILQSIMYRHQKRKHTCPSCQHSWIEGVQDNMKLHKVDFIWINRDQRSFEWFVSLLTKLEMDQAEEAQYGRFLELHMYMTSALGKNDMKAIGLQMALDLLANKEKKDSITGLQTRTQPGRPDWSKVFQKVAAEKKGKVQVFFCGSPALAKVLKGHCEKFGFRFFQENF
Chain of NADPH oxidase 4 (Homo sapiens) (Q9NPH5 whole entry, looked up): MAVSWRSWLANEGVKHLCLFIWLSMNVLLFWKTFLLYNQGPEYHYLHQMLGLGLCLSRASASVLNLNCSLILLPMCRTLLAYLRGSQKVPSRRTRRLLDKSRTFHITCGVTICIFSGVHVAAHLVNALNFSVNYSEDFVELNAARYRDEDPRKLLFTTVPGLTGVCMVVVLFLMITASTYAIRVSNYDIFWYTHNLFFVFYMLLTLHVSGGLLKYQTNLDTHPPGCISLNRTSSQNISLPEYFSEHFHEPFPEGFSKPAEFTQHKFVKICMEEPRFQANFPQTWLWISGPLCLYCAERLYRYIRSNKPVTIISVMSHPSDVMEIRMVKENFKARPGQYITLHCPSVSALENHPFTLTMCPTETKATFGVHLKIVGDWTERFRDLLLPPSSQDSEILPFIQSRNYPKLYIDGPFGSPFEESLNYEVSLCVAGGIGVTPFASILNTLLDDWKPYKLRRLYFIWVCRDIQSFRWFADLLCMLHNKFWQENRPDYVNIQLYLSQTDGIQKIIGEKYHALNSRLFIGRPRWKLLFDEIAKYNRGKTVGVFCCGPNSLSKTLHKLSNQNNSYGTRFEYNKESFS

Take `COc1ccc([Si](C)(C)[C@@H]2[C@@H](CC(=O)N3Cc4ccccc4C[C@H]3CO)O[C@]3(C(=O)N(Cc4cccc(N5CCCCC5=O)c4)c4ccccc43)[C@H]2C)cc1`: the z-score in assay [1] is -0.261 (inactive); in [3], 4.07 (inactive); in [4] it was 1.27 (inactive); in assay [5], 1.64 (inactive); in assay [6], 0.867 (inactive); in [7] it was 0.297. Moreover, the z-score in assay [8] was -1.63 (inactive); in assay [9], 0.265 (inactive); in assay [10], 0.805; in assay [11], -0.824; in assay [12], 1.85; in [13] it was -1.27. Also, the z-score in assay [14] is -1.55; in assay [15], -3.36; in assay [16], -0.157; in [17], 0.472 (inactive); in assay [18], -0.901; in assay [19], -0.398. The z-score in assay [20] was -2.68 (inactive). In addition, the composite z-score in assay [2] was -0.147.

Regarding `CC(C)c1ccc(NN2C(C(O)c3ccccn3)C=CC3C(=O)N(c4ccccc4)C(=O)C32)cc1` (stereo not given), the z-score in [1] was -0.701 (inactive); in assay [3], 7.66 (inactive); in [4], 1.4 (inactive); in assay [5] it was 2.42 (inactive); in [6], 1.64 (inactive); in assay [7], -0.336. Also, the z-score was -1.2 (inactive) in assay [8]; -3.57 (inactive) in assay [9]; -3.05 in assay [10]; -0.381 in assay [11]; -0.696 in assay [12]; -0.293 in assay [13]. For the same molecule, the z-score in [14] was 0.741; in assay [15] it was -0.712; in assay [16] it was -0.357; in assay [17] it was -1.17 (inactive); in [18], -0.597; in assay [19] it was -0.729. The z-score in assay [20] is -0.943 (inactive). Moreover, the composite z-score in assay [2] was determined as 0.595.

Turning to `C[C@H]1NC(=O)C([C@@H](C)OCc2ccccc2)NC(=O)[C@@]23C(=O)N[C@@H](Cc4ccccc4)C2[C@H](C)[C@@]2(C)O[C@H]2C3/C=C/CC/C=C/CNC1=O` (stereo not given in full), the z-score is 1.85 (inactive) in [1]; 1.79 (inactive) in assay [3]; 0.76 (inactive) in [4]; 0.89 (inactive) in [5]; 0.107 (inactive) in assay [6]; 0.888 in [7]. Besides, the z-score in assay [8] is 1.24 (inactive); in assay [9], -0.179 (inactive); in [10], 0.815; in assay [11] it was 0.33; in assay [12], 0.221; in assay [13] it was 0.456. Besides, the z-score in assay [14] was -0.728; in assay [15], -1.2; in [16], 2.67; in assay [17], 0.434 (inactive); in assay [18], 0.452; in assay [19] it was 1.84. In addition, the z-score in [20] is -0.757 (inactive). Also, the composite z-score in [2] was -0.0094.

`CCN(CC)c1ccc(N2CC=CC34O[C@@H]5/C=C\CCCOC(=O)C5[C@H]3C(=O)N(CCCCCCO)[C@@H]4C2=O)cc1` (stereo not given in full): the z-score in [1] was 1.75 (inactive); in assay [3], 1.78 (inactive); in assay [4] it was -0.475 (inactive); in [5], 0.625 (inactive); in [6], -0.354 (inactive); in [7], 1.66. For the same molecule, the z-score in assay [8] was 0.274 (inactive); in assay [9], 0.275 (inactive); in assay [10], 1.36; in assay [11], 0.626; in assay [12] it was 0.554; in assay [13], 1.24. For the same molecule, the z-score in [14] is 0.0885; in assay [15], 0.0026; in assay [16], 1.09; in [17], 0.587 (inactive); in assay [18] it was -0.25; in assay [19] it was 0.0342. In assay [20], the z-score was 0.0444 (inactive). For the same molecule, the composite z-score in assay [2] came out at 0.135.
